The list is not random: actives were taken first. Their share in the collection is about 5.4%.
Vaccinia mCherry: inhibitors of vaccinia virus infection (mCherry reporter signal). Vaccinia virus mCherry reporter infection, fluorescence. Potency, µM (series often up to 36.5 µM), without a hit: at the top dose activity change, negative = inhibition, hits mostly inhibitors. hit rate 0.63% among 310,000; calls by dose curve; tested in A549 cells; note: nearly all actives have a fitted effect of over 35% in size
Lassa entry inh: blocks Lassa virus binding to or entry into cells; Lassa virus pseudotype entry inhibition, cell reporter; Potency, µM (highest dose often 37.9 µM), without a hit: at the top dose activity change, negative = inhibition, most hits filed as inhibitors; hit rate 1.2% among 300,000; AID 540256; calls by dose curve; tested in HEK293 cells; note: nearly all actives have a fitted effect of over 50% in size
Sm TGR inh: blocks Schistosoma mansoni thioredoxin glutathione reductase; purified TGR, DTNB reduction, TNB absorbance 405 nm; Potency, µM (top dose mostly 114 µM), for the others: at the top dose activity change, negative = inhibition, usual class: inhibitors; hit rate 3% among 360,000; Q962Y6; active = well fitted inhibition curve with a large enough effect; inconclusive = small, poorly fitted or top-dose-only effect; inactive = no such curve, though single readings can be large or run the other way; note: nearly all actives have a fitted effect of over 60% in size
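TGR 20 nM + NADPH 100 uM (dispensed conc.), cpd preinc 15 min RT; start with NADPH (500 uM addition) then DTNB (15 mM addition). Kinetic TNB absorbance, 405 nm filter. Four-parameter Hill fit across titration.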
Vaccinia Venus: inhibitors of vaccinia virus (Venus reporter). Vaccinia virus Venus reporter expression, fluorescence. Potency, µM (series often up to 36.5 µM), for the others: top-dose activity change, negative = inhibition, hits mostly inhibitors. hit rate 0.46% among 330,000. AID 720580; calls by dose curve; tested in A549 cells; note: nearly all actives have a fitted effect of over 30% in size
FMDV antiviral: foot and mouth disease virus antiviral activity; FMDV antiviral cell-based qHTS; Potency, µM (titrated, usually from 57.9 µM), without a hit: at the top dose activity change, negative = inhibition, actives largely listed as inhibitors; hit rate 1.2% among 410,000; calls by dose curve; tested in HEK293T cells; note: read-out not given here; nearly all actives have a fitted effect of over 45% in size
MARV entry inh: blocks Marburg virus binding to or entry into cells; Marburg virus pseudotyped entry inhibition, cell reporter; Potency, µM (top dose mostly 37.8 µM), without a hit: top-dose activity change, negative = inhibition, hits mostly inhibitors; hit rate 1.8% among 300,000; calls by dose curve; tested in HEK293 cells
The depositor's hits bear a star; i = inactive; ? = inconclusive; . = no result shown; [ ] = remark or other dose. % is set by controls: 0 for no effect and ±100 for the full control effect; potency is the fitted concentration of half-maximal effect.

SMILES | Vaccinia mCherry | Lassa entry inh | Sm TGR inh | Vaccinia Venus | FMDV antiviral | MARV entry inh
Cn1c(=O)c2c(SCC(=O)N3CCCc4ccccc43)nc(CC(C)(C)C)nc2n(C)c1=O | ? | . | -14.3% | 11.2µM* | 22.4µM* | .
CC1[C@H]2Cc3ccc(O)cc3[C@]1(C)CCN2CCc1ccccc1 (some centres not stated) | -8.9% | . | . | -15.9% | -23.9% | .
CCOC(=O)[C@]12Cc3ccccc3[C@H]1N(C)C(=O)c1cc(OC)ccc12 | -4.6% | . | . | -15.0% | ? | .
O=C1c2ccccc2C(=O)c2ccccc21 | -8.6% | . | . | -5.2% | 1.3% | .
CCc1ccc(CN2C(=O)c3ccccc3C2C(=O)NCCc2ccc(OC)c(OC)c2)cc1 (configuration not stated) | -13.2% | -8.6%[46.1 µM] | 1.4% | -11.0% | 6.8% | .
Oc1ccc(C=NNc2nc3ccccc3s2)c(O)c1 | 5.01µM* | ? | . | ? | 13.3% | ?
Cc1nc2c(-c3ccccc3)c(C)nn2c(C)c1CCC(=O)NCc1ccccc1Cl | -7.4% | -18.6%[46.1 µM] | -1.1% | -4.9% | -18.6% | 13.2%[46.1 µM]
CCN(CC)C(=O)Cn1c(=O)n(Cc2ccc(C(=O)NCCc3ccc(OC)c(OC)c3)cc2)c(=O)c2ccccc21 | -2.5% | 26.6%[46.1 µM] | -0.5% | -11.0% | -4.1% | ?
CCN1C(=O)CC(c2ccco2)Sc2ccccc21 (configuration not stated) | . | -19.9% | 25.1µM* | . | 0.0% | -5.8%
C=CCc1cccc(C=NNC(=O)CN2CCN(Cc3ccccc3)CC2)c1O | . | 11.6µM* | . | . | . | ?
Cc1cc2nnc(SCC(=O)Nc3cc(S(=O)(=O)N4CCOCC4)ccc3Cl)n2c2ccccc12 | ? | 14.1% | -9.3% | ? | ? | 7.94µM*
CCCNC(=O)CSc1ccc(S(=O)(=O)N(C)C2CCCCC2)cn1 | i | . | . | -0.7% | -22.2% | .
CCc1cc2c(nc1CC)CCN(CCC(C)=NOC[C@@H](C)[C@H](OCc1ccccc1)C(C)C)C2 | . | . | . | . | . | -16.5%[14.2 µM]
Oc1c(C=NCc2ccc(F)cc2)[nH]c2ccc(Br)c(Cl)c12 | . | . | 31.6µM* | . | . | .
Cc1nc(Nc2nc(-c3ccccc3)cc(=O)[nH]2)nc2ccccc12 | 10µM* | ? | . | 10µM* | -13.1% | ?
c1ccc(-c2nnc(-c3ccco3)o2)cc1 | -8.3% | -5.3% | 5.1% | -1.7% | 48.0% | -2.7%
COc1ccc(C(=O)Nc2cccc(-c3cn4ccsc4n3)c2)cc1OC | -6.4%[7.34 µM] | ? | 2.5% | -1.3%[7.34 µM] | 5.9% | .
Cc1ccc(/C=C/C(=O)Nc2cccc3cccnc23)o1 | -15.1% | 13.6% | ? | 14.4% | 20.0% | -4.4%
Cc1ccc(Cn2ccsc2=NC(=O)COC(=O)c2ccc(NC(=O)CC#N)cc2)cc1 | -12.3% | ? | -4.3% | -11.0% | 25.1µM* | ?
COc1ccc(OC)c(CNn2c(-c3cccc(C)c3)nc3ccccc3c2=O)c1 | -2.3% | -1.3% | -2.2% | -10.8% | . | ?
C[C@]12c3[nH]c4ccc(Cl)cc4c3CCN1C(=O)[C@@H](CC(=O)NCC13CC4CC(CC(C4)C1)C3)C[C@@H]2C(=O)N1CCOCC1 | ? | . | . | 12.6µM* | ? | .
CN1CC[C@@]2(C)c3cc(O)ccc3N(C)C12 (some centres not stated) | -22.2% | 8.2µM* | . | -15.1% | . | 7.94µM*
Cc1ccc(NC(=O)/C=C/c2ccc([N+](=O)[O-])s2)c(C)c1 | -11.9% | ? | -23.1% | 107.9% | 12.6µM* | ?
CCN1CCN(CCC(=O)Nc2ccc(Br)cc2)CC1 | -22.9% | 19.8%[46.1 µM] | -10.4% | -16.8% | -17.6% | ?
O=C(NCc1nnc(SCc2ccc(F)cc2)n1-c1ccccc1)C12CC3CC(CC(C3)C1)C2 | ? | ? | -3.4% | ? | 39.8µM* | ?
SMILES | Vaccinia mCherry | Lassa entry inh | Sm TGR inh | Vaccinia Venus | FMDV antiviral | MARV entry inh
CC(C)CCCCCCCCCCCCC(=O)NCC(=O)NC1C(O)C(O)C(Nc2ncnc3nc[nH]c23)OC1C(O)CO (configuration not stated) | 39.8µM* | ? | . | 11.2µM* | ? | ?
Cc1cccc(-c2nc(CCNC(=O)c3ccccc3Br)cs2)c1 | -12.5% | -3.4%[46.1 µM] | 4.9% | -16.1% | -13.3% | .
Cc1oc(-c2ccccc2)nc1Cn1cccc1C1=NC(c2ccccc2)CO1 (configuration not stated) | ? | ? | 14.5% | -32.8% | ? | 20µM*
COc1ccc(/C=C2/SC(=S)N(CCCC(=O)Nc3cccc(O)c3)C2=O)cc1 | ? | ? | -8.4% | 10.5% | 4.2% | 7.94µM*
CC(=O)OC[C@H]1O[C@H](C#Cc2ccccc2Cl)C=C[C@@H]1OC(C)=O | . | . | . | . | . | -1.2%[14.2 µM]
Cn1c(=O)c(NC2CCCCC2)c2c3c(cccc31)C(=O)c1ccccc1-2 | i | ? | 13.4% | 8.3% | -3.0% | ?
COc1ccc(NC(=O)CCS(=O)(=O)c2nc(-c3ccc4c(c3)OCO4)cc(C(F)(F)F)n2)cc1OC | -7.6% | -1.0%[46.1 µM] | -33.3% | 0.0% | -6.1% | -18.3%[46.1 µM]
Cc1cccc(NC(=O)CSc2nc(-c3ccco3)nc3cc(=O)[nH]n23)c1 | -6.5% | 22.7%[46.1 µM] | ? | -11.9% | -13.4% | .
O=C(NCc1ccccc1)C1Cc2ccccc2CN1C(=O)c1ccco1 (configuration not stated) | i | -4.5%[46.1 µM] | 35.5µM* | -2.6% | 10.3% | -17.1%[46.1 µM]
Cc1ccc(CN=Cc2[nH]c3ccc(Br)c(Cl)c3c2O)cc1 | -13.9% | ? | 44.7µM* | 16.6% | . | ?
O=C1NCCCCC1NC1CC(=O)N(c2ccccc2)C1=O (configuration not stated) | . | 18.2% | -29.8% | -2.7% | -11.2% | 5.1%
Cc1ccccc1NC(=O)c1nc(S(=O)(=O)Cc2ccccc2F)ncc1Cl | -18.3% | . | . | -21.4% | . | .
O=C(Nc1nnc(-c2ccc(F)cc2)o1)c1ccc(S(=O)(=O)N2CCOCC2)cc1 | -9.0% | ? | 3.7% | -8.9% | -14.1% | 7.94µM*
N#CC1(NC(=O)COC(=O)c2cc(O)c3ccccc3c2O)CCCCC1 | -3.0% | 27.2% | 22.4µM* | 17.5% | -21.1% | ?
COc1cccc(-c2csc(-c3c(N)c(C(=O)c4ccccc4)n4ccccc34)n2)c1 | -19.2% | -4.2%[46.1 µM] | 2.5% | -1.7% | -15.9% | 0.6%[46.1 µM]
Cc1ccc(S(=O)(=O)Cn2nnnc2C(C)N2CCN(C(=O)c3ccco3)CC2)cc1 (configuration not stated) | -26.7% | 15.5% | 44.7µM* | -25.8% | . | 15.3%
O=C(N/N=C/c1ccco1)C1CC1c1ccccc1 (configuration not stated) | -6.4% | 18.4µM* | ? | -3.6% | 4.6% | 27.1%
Cc1nn(C(=O)c2cccc(Cl)c2)c(C)c1S(=O)(=O)N1CCOCC1 | -11.0% | 29.4%[46.1 µM] | 20µM* | -9.1% | ? | .
O=C(Oc1ccc(=O)n(-c2ccccc2)n1)c1cccc(Cl)c1 | . | -2.8% | 15.8µM* | -9.9% | -23.2% | 17.2%
Cc1ccc(C)c(NC(=O)Cn2c(=O)n(Cc3ccco3)c(=O)c3oc4ccccc4c32)c1 | -22.2% | -12.6%[46.1 µM] | -10.8% | -20.9% | -19.1% | .

Screening results: PubChem BioAssay, National Center for Advancing Translational Sciences (NCATS)
